# Measurements taken from a collection of fitness landscapes (doi:10.1126/science.1257360).
# In all, about 140,000 sequences were measured (“enrichment ratio after two sorts for PhoP signalling”: median about 0, highest 2% from about 11 on). The full list was thinned out, with the highest values kept by preference.
# B1: PhoQ; a variant is named by its letters at X, in order, P23837 (parent)
# chain: MKKLLRLFFPLSLRVRFLLATAAVVLVLSLAYGMVALIGYSVSFDKTTFRLLRGESNLFYTLAKWENNKLHVELPENIDKQSPTMTLIYDENGQLLWAQRDVPWLMKMIQPDWLKSNGFHEIEADVNDTSLLLSGDHSIQQQLQEVREDDDDAEMTHSVAVNVYPATSRMPKLTIVVVDTIPVELKSSYMVWSWFIYVLSANLLLVIPLLWVAAWWSLRPIEALAKEVRELEEHNRELLNPATTRELTSLVRNLNRLLKSERERYDKYRTTLTDLTHSLKTPLXXLQXXLRSLRSEKMSVSDAEPVMLEQISRISQQIGYYLHRASMRGGTLLSRELHPVAPLLDNLTSALNKVYQRKGVNISLDISPEISFVGEQNDFVEVMGNVLDNACKYCLEFVEISARQTDEHLYIVVEDDGPGIPLSKREVIFDRGQRVDTLRPGQGVGLAVAREITEQYEGKIVAGESMLGGARMEVIFGRQHSAPKDE
# Variants of: B1
# Assay: enrichment ratio after two sorts for PhoP signalling (ratio (wild type AVST 3.29)); higher = more functional
# Details: with PhoP (E. coli)
row,Variant,enrichment ratio
1,MHTY,≤ 0.25
2,LARC,≤ 0.25
3,RLPH,≤ 0.25
4,TNFS,≤ 0.25
5,RRNI,≤ 0.25
6,GIHS,≤ 0.25
7,YGWR,≤ 0.25
8,KELF,≤ 0.25
9,LMEL,≤ 0.25
10,FVVT,≤ 0.25
11,HNCQ,≤ 0.25
12,KTSH,≤ 0.25
13,QHHI,≤ 0.25
14,GMRC,≤ 0.25
15,KSND,≤ 0.25
16,TCVT,≤ 0.25
17,TCST,24.9
18,TCND,20.6
19,KCST,≤ 0.25
20,HVST,≤ 0.25
21,MCTV,≤ 0.25
22,EWLV,≤ 0.25
23,MTFH,3.3
24,QYHL,≤ 0.25
25,YKTG,≤ 0.25
26,SMFS,≤ 0.25
